This note sets out measurements from PubChem BioAssay (NCI).

Some test systems named below: EKVX NSCLC; SN12C renal; UO-31 renal; TK-10 renal; ACHN renal; CAKI-1 renal; A498 renal; CCRF-CEM leukemia; MOLT-4 leukemia; SR leukemia; RPMI-8226 leukemia; OVCAR-8 ovarian; OVCAR-5 ovarian; OVCAR-4 ovarian; SK-OV-3 ovarian; IGROV1 ovarian; OVCAR-3 ovarian; HS 578T breast; NCI/ADR-RES ovarian; T-47D breast.
Experiment in all cases: NCI-60 one-dose screen, 48 h (100 = growth as untreated, 0 = no growth, -100 = all killed)
Holding throughout (settings): 10 µM unless noted

About 83,000 compounds went through this panel and 20% of them were active in at least one assay; those are over-represented in the sample as a whole.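 How to read the values: 0–100, growth inhibition (40 = 60% inhibited); 0, no net growth; -100 to 0, cell death (-40 = 40% of starting cells died; -100 = all dead).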 Unmarked numbers belong to inactive results. Active and inactive are the calls of the source. How the source made its calls: active means growth percent below 10; inactive means the rest.

`O=C(c1ccc(O)cc1)C1[C@H](c2ccc(Cl)cc2)[C@@H](c2ccccc2)NC12C(=O)Nc1ccc(Cl)cc12` (stereo not given in full): the growth was 48.1% in the assay with EKVX NSCLC; -1.78% (active) with SN12C renal; 35.4% in the assay on UO-31 renal; 66.9% with TK-10 renal; 16.8% with ACHN renal; 29.5% with CAKI-1 renal. Also, the growth is 50.8% with A498 renal; 40.4% in the assay with CCRF-CEM leukemia; 10.3% in the assay with MOLT-4 leukemia; 9.52% (active) in the assay on SR leukemia; 26.4% in the assay with RPMI-8226 leukemia; 47.7% in the assay on OVCAR-8 ovarian. Also, the growth with OVCAR-5 ovarian is 68.8%; in the assay with OVCAR-4 ovarian, 47.1%; in the assay with SK-OV-3 ovarian it was 94.6%; in the assay with IGROV1 ovarian it was 38.9%; with OVCAR-3 ovarian it was 33.1%; in the assay with HS 578T breast it was 60.5%. Further, the results for the growth with NCI/ADR-RES ovarian and in the assay with T-47D breast were 36.2% and 31.4%, respectively.

Take `O=c1[nH]c2ccccc2cc1CSc1ccccc1Nc1nccc(-c2ccc(C(F)(F)F)cc2)n1`: the growth is 64.7% with EKVX NSCLC; 70.3% in the assay on SN12C renal; 72.3% in the assay with UO-31 renal; 112% in the assay on TK-10 renal; 48% in the assay with ACHN renal; 64.4% in the assay on CAKI-1 renal. For the same compound, the growth was 85.5% in the assay on A498 renal; 87.4% in the assay with CCRF-CEM leukemia; 63.5% with MOLT-4 leukemia; 53.7% in the assay with SR leukemia; 62.6% with RPMI-8226 leukemia; 38.1% in the assay with OVCAR-8 ovarian. Also, the growth with OVCAR-5 ovarian was 103%; in the assay with OVCAR-4 ovarian, 48.7%; with SK-OV-3 ovarian, 117%; in the assay with IGROV1 ovarian, 67.8%; with OVCAR-3 ovarian it was 69.8%; in the assay on HS 578T breast, 68.3%. Besides, the growth in the assay with NCI/ADR-RES ovarian was 63.2%; in the assay with T-47D breast, 66.7%.

In the case of `CC(C)(C)Nc1nc2c(OCCc3ccccc3)cccn2c1-c1ccccc1Cl`, the growth in the assay with EKVX NSCLC was 6.5% (active); with SN12C renal, 0.779% (active); in the assay with UO-31 renal it was -14% (active); in the assay on TK-10 renal, 10.6%; with ACHN renal it was 4.1% (active); with CAKI-1 renal, -6.8% (active). The growth in the assay on A498 renal was -23% (active); in the assay with CCRF-CEM leukemia it was 1.24% (active); in the assay with MOLT-4 leukemia, -21.5% (active); in the assay with SR leukemia, -14.6% (active); in the assay on RPMI-8226 leukemia, -25.8% (active); with OVCAR-8 ovarian, 9.35% (active). Moreover, the growth was 10.9% in the assay on OVCAR-5 ovarian; 13.5% in the assay with OVCAR-4 ovarian; -22.7% (active) in the assay with SK-OV-3 ovarian; 5.74% (active) in the assay with IGROV1 ovarian; 8.2% (active) in the assay with OVCAR-3 ovarian; -1.74% (active) in the assay on HS 578T breast. For the same compound, the values for the growth in the assay on NCI/ADR-RES ovarian and in the assay on T-47D breast were 5.82% (active) and 10.3%, respectively.

For the compound `NS(=O)(=O)c1cccc(Nc2nc(SCC(=O)c3ccc(Cl)cc3)nc3ccccc23)c1`, the growth in the assay on EKVX NSCLC is 77.4%; in the assay on SN12C renal it was 63.4%; in the assay with UO-31 renal, 84.2%; with TK-10 renal, 123%; with ACHN renal, 77.6%; in the assay on CAKI-1 renal, 62.3%. In addition, the growth was 85.2% in the assay on A498 renal; 85.7% with CCRF-CEM leukemia; 82.8% in the assay on MOLT-4 leukemia; 59.2% with SR leukemia; 65.4% in the assay with RPMI-8226 leukemia; 39.9% with OVCAR-8 ovarian. The growth with OVCAR-5 ovarian is 116%; in the assay with OVCAR-4 ovarian it was 22.5%; with SK-OV-3 ovarian, 103%; with IGROV1 ovarian it was 76.3%; in the assay with OVCAR-3 ovarian it was 85.8%; in the assay on HS 578T breast, 43.5%. The growth in the assay with NCI/ADR-RES ovarian is 91.1%; in the assay on T-47D breast, 63.3%.

As for `Cc1c(Nc2nnc(SCC(=O)Nc3sc4c(c3C#N)CCCC4)s2)c(=O)n(-c2ccccc2)n1C`, the growth in the assay on EKVX NSCLC is 97.4%; in the assay on SN12C renal, 106%; in the assay with UO-31 renal, 97.3%; in the assay with TK-10 renal, 135%; in the assay on ACHN renal, 100%; with CAKI-1 renal it was 110%. In addition, the growth is 109% in the assay with A498 renal; 99.4% with CCRF-CEM leukemia; 92.7% with MOLT-4 leukemia; 98.5% in the assay with SR leukemia; 96.7% with RPMI-8226 leukemia; 100% in the assay on OVCAR-8 ovarian. For the same compound, the growth in the assay on OVCAR-5 ovarian is 114%; in the assay on OVCAR-4 ovarian, 108%; in the assay with SK-OV-3 ovarian it was 120%; in the assay on IGROV1 ovarian, 104%; with OVCAR-3 ovarian, 99.1%; with HS 578T breast it was 109%. In addition, the growth was 99.5% with NCI/ADR-RES ovarian and 97.3% in the assay on T-47D breast.

For the compound `COc1ccccc1C(=O)CSc1nc(Nc2ccc(S(N)(=O)=O)cc2)c2ccccc2n1`, the growth with EKVX NSCLC was 92.6%; in the assay on SN12C renal, 81.1%; in the assay on UO-31 renal it was 90.6%; with TK-10 renal it was 116%; in the assay with ACHN renal, 92.1%; with CAKI-1 renal, 91.1%. Also, the growth with A498 renal was 99.8%; in the assay on CCRF-CEM leukemia it was 87.3%; in the assay with MOLT-4 leukemia, 93%; in the assay with SR leukemia it was 64.3%; in the assay with RPMI-8226 leukemia, 90.8%; with OVCAR-8 ovarian, 90.5%. For the same compound, the growth is 90.8% in the assay on OVCAR-5 ovarian; 86.6% in the assay with OVCAR-4 ovarian; 121% with SK-OV-3 ovarian; 95.5% with IGROV1 ovarian; 107% with OVCAR-3 ovarian; 96.9% in the assay on HS 578T breast. Also, the growth is 106% in the assay on NCI/ADR-RES ovarian and 89.6% in the assay on T-47D breast.

On to `N#Cc1c(-c2ccc(Cl)cc2)nc(SCc2ccccc2)nc1N1CCNCC1`, for which the growth with EKVX NSCLC was 71.6%; in the assay with SN12C renal it was 54.9%; in the assay on UO-31 renal it was 53%; in the assay on TK-10 renal, 96%; with ACHN renal, 47.8%; in the assay on CAKI-1 renal, 53.1%. Also, the growth is 79.7% in the assay with A498 renal; 45.9% in the assay on CCRF-CEM leukemia; 52.7% in the assay on MOLT-4 leukemia; -24.8% (active) in the assay on SR leukemia; 23% in the assay with RPMI-8226 leukemia; 65.6% in the assay with OVCAR-8 ovarian. The growth is 92.1% in the assay with OVCAR-5 ovarian; 85.2% with OVCAR-4 ovarian; 113% in the assay with SK-OV-3 ovarian; 46.9% with IGROV1 ovarian; 50% with OVCAR-3 ovarian; 91.1% with HS 578T breast. Besides, the growth in the assay on NCI/ADR-RES ovarian and in the assay on T-47D breast was 65.6% each time.

In the case of `N#Cc1c(-c2ccc(Cl)cc2)nc(SCc2ccc([N+](=O)[O-])cc2)nc1N1CCNCC1`, the growth with EKVX NSCLC was 51.9%; with SN12C renal, 1.59% (active); in the assay with UO-31 renal, 22.4%; with TK-10 renal, 77.4%; in the assay with ACHN renal, -67.4% (active); in the assay with CAKI-1 renal it was 13.6%. In addition, the growth is 44.7% in the assay with A498 renal; -14% (active) in the assay with CCRF-CEM leukemia; -27% (active) in the assay on MOLT-4 leukemia; -43.3% (active) with SR leukemia; -24.5% (active) in the assay with RPMI-8226 leukemia; -81.6% (active) in the assay on OVCAR-8 ovarian. In addition, the growth in the assay on OVCAR-5 ovarian was 3.39% (active); in the assay on OVCAR-4 ovarian, 26.9%; in the assay with SK-OV-3 ovarian, 111%; in the assay with IGROV1 ovarian it was -1.76% (active); with OVCAR-3 ovarian it was -32.6% (active); with HS 578T breast, 52.1%. The growth with NCI/ADR-RES ovarian was 8.72% (active); with T-47D breast it was -9.43% (active).
